# In PubChem BioAssay (EPA / NIEHS):
# Records with an inconclusive call do not appear. Active and inactive are the calls of the source. Rule for the calls, unless noted: active = hit-call score of the fitted dose curve at least 0.9, where 1 is the maximum; inactive = score below 0.9.
# Key:
# [1] = CCTE_Shafer_MEA_acute_burst_number: CCTE's Neural Acute Assay for Single-Electrode Bursts, Shafer Lab (AID 2284013)
# How it was run: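 Spontaneous network activity of primary rat cortical neurons was recorded extracellularly on microelectrode arrays at 37 C, with 40-min periods before and during exposure to 0.03-40 uM compound on DIV 13 or 15.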
# [2] = CCTE_Shafer_MEA_acute_burst_duration_mean: CCTE's Neural Acute Assay for Mean Burst Duration, Shafer Lab (AID 2284014);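 note: hits are decreases in mean burst duration relative to DMSO controls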
# How it was run: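 Read-out is the per-well percent change in mean burst duration (first to last spike within a single-electrode burst) between 40-min recordings before and after compound. Cultures were primary rat cortical neurons on MEAs, dosed at 0.03-40 uM on DIV 13 or 15.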
# [3] = CCTE_Shafer_MEA_acute_per_burst_spike_number_mean: CCTE's Neural Acute Assay for Average Number of Spikes Per Burst, Shafer Lab (AID 2284015);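 note: hits are decreases in mean spikes per burst versus baseline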
# How it was run: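 Rat primary cortical neurons on 48-well MEAs (DIV 13 or 15) were treated with 0.03-40 uM compound at 37 C. Mean spikes per burst over 40 min were recorded before and after exposure and expressed as percent change from baseline, relative to DMSO.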
# [4] = CCTE_Shafer_MEA_acute_interburst_interval_mean: CCTE's Neural Acute Assay for Mean Interburst Interval, Shafer Lab (AID 2284016);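 note: percent change of mean interburst interval versus each well's own pre-dose baseline; curves fitted for decrease in interburst interval relative to DMSO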
# How it was run: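 Rat primary cortical neurons on 48-well MEAs at DIV 13 or 15 were exposed acutely to 0.03-40 uM. Spikes detected at 8x rms noise, 37 C. Mean interburst interval from 40 min recordings expressed as percent change from 40 min pre-treatment baseline.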
# [5] = CCTE_Shafer_MEA_acute_burst_percentage_mean: CCTE's Neural Acute Assay for Percentage of Spikes in a Burst, Shafer Lab (AID 2284017)
# How it was run: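 Primary rat cortical neurons on 48-well MEA plates, treated on DIV 13 or 15 at 0.03-40 uM. Spikes detected at 8x rms noise at 37C; percent change from 40-min baseline to 40-min post-dose recording, fitted versus DMSO.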
# [6] = CCTE_Shafer_MEA_acute_burst_percentage_std: CCTE's Neural Acute Assay for Standard Deviation of Burst Percentage, Shafer Lab (AID 2284018);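 note: fitted in the negative direction so actives lower burst percentage SD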
# How it was run: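 Value is percent change from baseline in the across-electrode SD of spikes-in-bursts percentage, wells with >/= 10 active electrodes. Acute 40-min exposure to 0.03-40 uM on DIV 13 or 15 rat cortical cultures, recorded at 37 C after 40-min baseline.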
# [7] = CCTE_Shafer_MEA_acute_per_network_burst_spike_number_mean: CCTE's Neural Acute Assay for Average Number of Spikes in a Network Burst, Shafer Lab (AID 2284019)
# How it was run: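 Read-out is mean spike count per network burst, taken as percent change between a 40-min pre-exposure and a 40-min post-exposure recording per well. Rat primary cortical neurons on MEAs at 37 C, DIV 13 or 15; compounds at 0.03-40 uM.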
# [8] = CCTE_Harrill_HTTr_Viability_MCF7: CCTE's 6-hour Cell Viability Assessment for the High-Throughput Transcriptomics (HTTr) Platform, in MCF-7 cells cultured in DMEM + 10% fetal bovine serum, Harrill Lab (AID 2284010)
# How it was run: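 Viability measured through PI dye exclusion by high-content imaging at 6 h post-dosing.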
# [9] = CCTE_Harrill_HTTr_Apoptosis_MCF7: CCTE's 6-hour Apoptosis Assessment for the High-Throughput Transcriptomics (HTTr) Platform, in MCF-7 cells cultured in DMEM + 10% fetal bovine serum, Harrill Lab (AID 2284011)
# How it was run: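 Read-out: CellEvent Caspase 3/7 Green signal by high content imaging, gain-of-signal indicating apoptosis. MCF-7 cells, DMEM + 10% FBS, eight-point dilution series, 6 h exposure. Curves fitted bidirectionally relative to DMSO negative control.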
# [10] = CCTE_Harrill_HTTr_CellCount_MCF7: CCTE's Cell Proliferation Assessment for the High-Throughput Transcriptomics (HTTr) Platform, Harrill Lab (AID 2284012; active = hit-call score of the fitted dose curve at least 0.9, where 1 is the maximum;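 note: count of Hoechst-stained nuclei per well by high-content imaging in MCF-7 cells; cells exposed to compound for six hours; intended direction is loss of nuclei count meaning fewer cells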)
# How it was run: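 Nuclei counting (Hoechst, high content imaging) in MCF-7 after a 6 h treatment at eight concentrations. Activity fitted bidirectionally, DMSO as negative control.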
smiles,measurement,setting,value
C=C[Si](OC(C)=O)(OC(C)=O)OC(C)=O,outcome,[1],inactive
same,outcome,[2],inactive
same,outcome,[3],inactive
same,outcome,[4],inactive
same,outcome,[5],inactive
same,outcome,[6],inactive
same,outcome,[7],inactive
O=C1CCCN1CCO,outcome,[1],inactive
same,outcome,[2],inactive
same,outcome,[3],inactive
same,outcome,[4],inactive
same,outcome,[5],inactive
same,outcome,[6],inactive
same,outcome,[7],inactive
CCCCC(CC)COC(=O)c1ccccc1 (configuration not stated),outcome,[8],inactive
same,outcome,[9],inactive
same,outcome,[10],inactive
OC1CCCCCCCCCCC1,outcome,[8],inactive
same,outcome,[9],inactive
same,outcome,[10],inactive
NC(=O)N=NC(N)=O,outcome,[8],inactive
same,outcome,[9],inactive
same,outcome,[10],inactive
C1CN(SSN2CCOCC2)CCO1,outcome,[8],inactive
same,outcome,[9],inactive
same,outcome,[10],inactive
CCN(Cc1cccc(S(=O)(=O)O)c1)c1ccc(C(=C2C=CC(=[N+](CC)Cc3cccc(S(=O)(=O)[O-])c3)C=C2)c2ccccc2)cc1,outcome,[8],inactive
same,outcome,[9],inactive
same,outcome,[10],inactive
CO[Si](OC)(OC)c1ccccc1,outcome,[1],inactive
same,outcome,[2],inactive
same,outcome,[3],inactive
same,outcome,[4],inactive
same,outcome,[5],inactive
same,outcome,[6],inactive
same,outcome,[7],inactive
CC(=O)Nc1nnc(S(N)(=O)=O)s1,outcome,[8],inactive
same,outcome,[9],inactive
same,outcome,[10],inactive
COc1ccc(-c2coc3cc(O)ccc3c2=O)cc1,outcome,[8],inactive
same,outcome,[9],inactive
same,outcome,[10],inactive
O=C(c1ccc(O)cc1)c1ccc(O)cc1O,outcome,[1],inactive
same,outcome,[2],inactive
same,outcome,[3],inactive
same,AC50,[4],15 µM (active)
same,outcome,[5],inactive
same,outcome,[6],inactive
same,outcome,[7],inactive
NC(=O)OCC(COC(N)=O)c1ccccc1,outcome,[8],inactive
same,outcome,[9],inactive
same,outcome,[10],inactive
